A number with no mark means an inactive call.
What was measured:
Test in all cases: log2 ratio of Biotin-Ahx-Ub-VS probe labelling (fragment/DMSO); higher = less target engagement (more negative = stronger competition), active = hit call of the paper (q ≤ 0.05, log2 ratio ≤ -1)
Settings in all cases: compound concentration: 200 uM; treatment time: 3 h
[1] = compound: CC(C)CN(C1CC1)C(=O)CCl
Outline: (§1)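 Average log2 ratios of fragment over vehicle were obtained by unpaired t-test from global-median-normalised Spectronaut label-free quantities. Proteins with ≥2 unique peptides were included. HEK293T lysate (495 µg per sample) was treated in triplicate with fragment at 200 µM or vehicle for 3 h, then with Biotin-Ahx-Ub-VS at 0.5 µM final for 1 h, and labelled DUBs were NeutrAvidin-enriched and run by diaPASEF LC-MS/MS.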

[2] = compound: CC(NC(=O)CCl)c1cccs1
Outline: as §1

[3] = compound: CC1CCCCC1NC(=O)CCl
Outline: as §1

[4] = compound: CC1CCCCN1C(=O)CCl
Outline: as §1

[5] = compound: CC1CN(CC(C)O1)C(=O)CCl
Outline: as §1

[6] = compound: CN(C1CCCCC1)C(=O)CCl
Outline: as §1

[7] = compound: Cc1cc(NC(=O)CCl)no1
Outline: as §1

[8] = compound: Cc1cccc(NC(=O)CCl)c1
Outline: as §1

[9] = compound: Cc1nc(NC(=O)CCl)sc1C
Outline: as §1

[10] = compound: Cc1nnc(NC(=O)CCl)s1
Outline: as §1

[11] = compound: Cl.Cc1ncsc1CNC(=O)CCl
Outline: as §1

[12] = compound: ClCC(=O)N1CCCCCCC1
Outline: as §1

[13] = compound: ClCC(=O)NC1(CCCC1)C#N
Outline: as §1

[14] = compound: ClCC(=O)NCC1CCC1
Outline: as §1

[15] = compound: ClCC(=O)NCC1CCCO1
Outline: as §1

[16] = compound: ClCC(=O)NCc1ccco1
Outline: as §1

[17] = compound: ClCC(=O)Nc1cccc(Cl)c1
Outline: as §1

[18] = compound: ClCC(=O)NC(C1CC1)C1CC1
Outline: as §1

UniProt P62068, sequence (P62068 whole entry): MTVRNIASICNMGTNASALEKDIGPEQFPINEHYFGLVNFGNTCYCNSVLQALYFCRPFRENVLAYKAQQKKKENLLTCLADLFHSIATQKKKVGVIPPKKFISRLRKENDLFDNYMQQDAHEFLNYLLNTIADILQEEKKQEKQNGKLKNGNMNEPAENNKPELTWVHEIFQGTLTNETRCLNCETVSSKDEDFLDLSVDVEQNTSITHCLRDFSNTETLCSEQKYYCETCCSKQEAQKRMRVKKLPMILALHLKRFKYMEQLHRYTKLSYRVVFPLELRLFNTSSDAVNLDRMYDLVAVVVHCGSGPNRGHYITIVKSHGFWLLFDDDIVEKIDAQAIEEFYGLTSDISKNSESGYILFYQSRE
UniProt Q96JH7, sequence (Q96JH7 whole entry): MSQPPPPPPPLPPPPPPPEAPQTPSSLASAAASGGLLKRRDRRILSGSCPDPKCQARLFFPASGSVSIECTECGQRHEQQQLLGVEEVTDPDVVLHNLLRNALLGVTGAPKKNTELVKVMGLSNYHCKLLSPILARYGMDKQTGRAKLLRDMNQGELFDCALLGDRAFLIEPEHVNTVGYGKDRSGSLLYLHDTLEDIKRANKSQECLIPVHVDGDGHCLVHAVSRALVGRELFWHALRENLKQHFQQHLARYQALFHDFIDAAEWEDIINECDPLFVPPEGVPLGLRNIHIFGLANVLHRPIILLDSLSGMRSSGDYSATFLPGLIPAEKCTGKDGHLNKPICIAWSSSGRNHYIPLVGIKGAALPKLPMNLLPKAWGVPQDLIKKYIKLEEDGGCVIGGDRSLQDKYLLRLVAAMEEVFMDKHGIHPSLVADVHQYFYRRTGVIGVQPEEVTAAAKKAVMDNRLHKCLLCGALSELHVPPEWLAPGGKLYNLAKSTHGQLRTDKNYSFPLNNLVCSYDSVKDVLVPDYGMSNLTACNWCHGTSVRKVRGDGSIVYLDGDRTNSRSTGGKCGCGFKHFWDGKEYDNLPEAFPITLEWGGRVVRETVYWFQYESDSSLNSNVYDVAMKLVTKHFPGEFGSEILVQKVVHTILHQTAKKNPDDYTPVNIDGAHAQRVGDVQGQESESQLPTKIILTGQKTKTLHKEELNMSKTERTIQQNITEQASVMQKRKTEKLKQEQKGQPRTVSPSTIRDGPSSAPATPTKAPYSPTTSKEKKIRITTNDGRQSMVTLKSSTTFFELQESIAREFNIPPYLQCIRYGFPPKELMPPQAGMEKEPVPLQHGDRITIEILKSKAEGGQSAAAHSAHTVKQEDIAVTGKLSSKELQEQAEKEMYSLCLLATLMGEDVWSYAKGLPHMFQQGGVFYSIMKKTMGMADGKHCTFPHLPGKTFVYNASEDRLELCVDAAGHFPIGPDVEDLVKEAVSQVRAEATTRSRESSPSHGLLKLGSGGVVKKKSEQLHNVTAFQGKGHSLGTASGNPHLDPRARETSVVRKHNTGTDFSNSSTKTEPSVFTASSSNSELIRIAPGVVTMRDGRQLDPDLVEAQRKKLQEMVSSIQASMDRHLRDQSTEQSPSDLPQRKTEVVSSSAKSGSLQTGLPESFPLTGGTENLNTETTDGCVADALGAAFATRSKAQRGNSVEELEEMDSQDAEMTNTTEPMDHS
UniProt Q9UPT9, sequence (Q9UPT9 whole entry): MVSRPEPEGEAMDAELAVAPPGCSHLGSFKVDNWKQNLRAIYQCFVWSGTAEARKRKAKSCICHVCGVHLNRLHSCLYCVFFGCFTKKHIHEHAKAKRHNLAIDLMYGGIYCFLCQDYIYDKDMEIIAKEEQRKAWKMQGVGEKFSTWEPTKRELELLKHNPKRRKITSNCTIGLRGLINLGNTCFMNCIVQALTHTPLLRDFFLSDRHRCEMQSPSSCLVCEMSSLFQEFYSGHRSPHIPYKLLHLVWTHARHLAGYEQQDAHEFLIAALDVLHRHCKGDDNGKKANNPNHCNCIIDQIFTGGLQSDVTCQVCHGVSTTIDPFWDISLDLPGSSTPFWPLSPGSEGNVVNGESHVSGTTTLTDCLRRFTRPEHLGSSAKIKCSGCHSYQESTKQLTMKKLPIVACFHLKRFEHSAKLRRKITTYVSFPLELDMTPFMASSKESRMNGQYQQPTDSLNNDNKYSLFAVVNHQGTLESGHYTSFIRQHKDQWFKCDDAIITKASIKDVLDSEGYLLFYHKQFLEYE
UniProt P09936, sequence (P09936 whole entry, looked up): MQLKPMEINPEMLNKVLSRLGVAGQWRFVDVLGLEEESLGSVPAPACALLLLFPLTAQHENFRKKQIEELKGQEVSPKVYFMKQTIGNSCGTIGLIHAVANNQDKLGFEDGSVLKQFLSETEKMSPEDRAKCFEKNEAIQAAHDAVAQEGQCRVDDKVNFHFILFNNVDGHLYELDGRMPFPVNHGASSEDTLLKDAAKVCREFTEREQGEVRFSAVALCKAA
UniProt P15374, sequence (P15374 whole entry): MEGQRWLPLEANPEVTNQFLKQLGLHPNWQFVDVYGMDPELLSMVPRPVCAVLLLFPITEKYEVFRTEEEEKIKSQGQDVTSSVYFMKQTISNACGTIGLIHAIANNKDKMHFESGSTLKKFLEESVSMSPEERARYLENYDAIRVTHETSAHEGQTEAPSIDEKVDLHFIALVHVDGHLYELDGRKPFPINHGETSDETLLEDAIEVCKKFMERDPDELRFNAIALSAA
UniProt Q9NUU6, sequence (Q9NUU6 whole entry): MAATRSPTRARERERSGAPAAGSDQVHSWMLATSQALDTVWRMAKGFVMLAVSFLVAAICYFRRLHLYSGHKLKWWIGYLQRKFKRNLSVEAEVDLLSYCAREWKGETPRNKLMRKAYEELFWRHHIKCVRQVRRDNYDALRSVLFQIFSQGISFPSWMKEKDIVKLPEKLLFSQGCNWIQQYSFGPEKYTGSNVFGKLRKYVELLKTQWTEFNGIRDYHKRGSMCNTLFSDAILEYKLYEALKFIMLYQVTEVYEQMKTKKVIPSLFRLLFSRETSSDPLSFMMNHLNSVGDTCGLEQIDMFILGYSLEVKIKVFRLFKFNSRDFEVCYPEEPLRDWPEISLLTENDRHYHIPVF
UniProt Q6GQQ9, sequence (Q6GQQ9 whole entry): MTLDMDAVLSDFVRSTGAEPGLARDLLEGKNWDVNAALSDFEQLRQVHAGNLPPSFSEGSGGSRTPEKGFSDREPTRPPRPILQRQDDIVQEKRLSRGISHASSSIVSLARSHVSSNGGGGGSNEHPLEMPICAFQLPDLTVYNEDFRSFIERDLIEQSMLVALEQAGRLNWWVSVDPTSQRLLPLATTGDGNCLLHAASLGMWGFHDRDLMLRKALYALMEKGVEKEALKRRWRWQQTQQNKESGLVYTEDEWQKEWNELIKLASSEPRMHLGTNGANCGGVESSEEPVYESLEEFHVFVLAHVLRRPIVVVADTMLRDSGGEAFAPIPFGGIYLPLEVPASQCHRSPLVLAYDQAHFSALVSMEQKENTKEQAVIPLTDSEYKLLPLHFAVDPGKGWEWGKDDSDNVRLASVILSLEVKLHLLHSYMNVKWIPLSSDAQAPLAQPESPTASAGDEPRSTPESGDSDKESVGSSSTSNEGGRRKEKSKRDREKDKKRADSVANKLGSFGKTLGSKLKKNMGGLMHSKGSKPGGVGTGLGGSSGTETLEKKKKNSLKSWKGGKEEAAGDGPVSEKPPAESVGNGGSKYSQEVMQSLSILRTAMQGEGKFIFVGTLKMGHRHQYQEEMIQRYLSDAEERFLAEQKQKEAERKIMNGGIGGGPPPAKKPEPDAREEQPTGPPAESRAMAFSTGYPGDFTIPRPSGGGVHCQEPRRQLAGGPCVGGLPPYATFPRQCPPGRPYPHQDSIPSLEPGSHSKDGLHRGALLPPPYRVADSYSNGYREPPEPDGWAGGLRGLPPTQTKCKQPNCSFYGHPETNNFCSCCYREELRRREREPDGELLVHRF
UniProt P54252, sequence (P54252 whole entry): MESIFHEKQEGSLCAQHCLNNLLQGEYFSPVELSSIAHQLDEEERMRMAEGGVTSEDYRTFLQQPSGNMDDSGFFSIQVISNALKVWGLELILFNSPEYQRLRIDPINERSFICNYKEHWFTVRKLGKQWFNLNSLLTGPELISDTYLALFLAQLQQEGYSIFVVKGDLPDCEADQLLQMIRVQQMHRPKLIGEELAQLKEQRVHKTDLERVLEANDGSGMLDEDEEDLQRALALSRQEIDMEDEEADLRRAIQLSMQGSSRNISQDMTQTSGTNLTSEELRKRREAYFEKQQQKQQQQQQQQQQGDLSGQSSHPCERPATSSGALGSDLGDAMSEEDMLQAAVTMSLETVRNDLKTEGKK
UniProt Q96G74, sequence (Q96G74 whole entry): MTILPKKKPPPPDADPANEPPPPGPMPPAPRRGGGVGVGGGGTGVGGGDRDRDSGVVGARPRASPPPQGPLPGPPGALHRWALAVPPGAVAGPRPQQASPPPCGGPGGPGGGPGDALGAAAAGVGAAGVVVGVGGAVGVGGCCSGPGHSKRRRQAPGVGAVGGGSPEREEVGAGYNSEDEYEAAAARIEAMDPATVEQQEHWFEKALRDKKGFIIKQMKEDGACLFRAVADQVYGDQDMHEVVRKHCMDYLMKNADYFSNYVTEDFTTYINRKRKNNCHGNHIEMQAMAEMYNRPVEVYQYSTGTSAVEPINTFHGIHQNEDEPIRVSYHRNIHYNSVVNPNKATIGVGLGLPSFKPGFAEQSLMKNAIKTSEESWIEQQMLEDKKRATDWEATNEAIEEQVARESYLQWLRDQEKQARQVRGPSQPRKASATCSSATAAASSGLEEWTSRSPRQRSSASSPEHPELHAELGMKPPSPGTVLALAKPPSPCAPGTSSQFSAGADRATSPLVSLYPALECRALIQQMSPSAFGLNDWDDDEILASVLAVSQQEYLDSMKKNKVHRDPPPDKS
UniProt Q96FW1, sequence (Q96FW1 whole entry): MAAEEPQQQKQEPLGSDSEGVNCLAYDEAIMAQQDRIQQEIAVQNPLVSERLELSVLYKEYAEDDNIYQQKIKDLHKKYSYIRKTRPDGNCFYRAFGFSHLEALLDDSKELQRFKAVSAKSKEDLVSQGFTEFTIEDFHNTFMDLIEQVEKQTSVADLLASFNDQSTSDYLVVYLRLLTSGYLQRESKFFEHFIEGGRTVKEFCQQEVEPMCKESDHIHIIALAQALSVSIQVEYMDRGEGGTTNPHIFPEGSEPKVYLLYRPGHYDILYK

Target | log2 ratio of Biotin-Ahx-Ub-VS probe labelling [1] | log2 ratio of Biotin-Ahx-Ub-VS probe labelling [2] | log2 ratio of Biotin-Ahx-Ub-VS probe labelling [3] | log2 ratio of Biotin-Ahx-Ub-VS probe labelling [4] | log2 ratio of Biotin-Ahx-Ub-VS probe labelling [5] | log2 ratio of Biotin-Ahx-Ub-VS probe labelling [6] | log2 ratio of Biotin-Ahx-Ub-VS probe labelling [7] | log2 ratio of Biotin-Ahx-Ub-VS probe labelling [8] | log2 ratio of Biotin-Ahx-Ub-VS probe labelling [9] | log2 ratio of Biotin-Ahx-Ub-VS probe labelling [10] | log2 ratio of Biotin-Ahx-Ub-VS probe labelling [11] | log2 ratio of Biotin-Ahx-Ub-VS probe labelling [12] | log2 ratio of Biotin-Ahx-Ub-VS probe labelling [13] | log2 ratio of Biotin-Ahx-Ub-VS probe labelling [14] | log2 ratio of Biotin-Ahx-Ub-VS probe labelling [15] | log2 ratio of Biotin-Ahx-Ub-VS probe labelling [16] | log2 ratio of Biotin-Ahx-Ub-VS probe labelling [17] | log2 ratio of Biotin-Ahx-Ub-VS probe labelling [18]
OTUD7B (UniProt Q6GQQ9) | 0.0222 | -1.59 (active) | -1.86 (active) | -0.521 | -0.504 | -0.33 | -1.28 (active) | -0.708 | -0.151 | -0.187 | -0.43 | -0.18 | -1.84 (active) | -1.31 (active) | -0.129 | -0.96 | -1.56 (active) | 
UniProt O00487 | -0.123 | -0.134 | -0.0855 | -0.115 | -0.19 | -0.0571 | 0.0118 | -0.116 | -0.0519 | -0.139 | 0.0936 | -0.0818 | -0.263 | -0.192 | -0.162 | -0.0244 | -0.0223 | 
USP28 (UniProt Q96RU2) | -0.207 | -0.568 | -0.669 | -0.421 | -0.575 | -0.419 | -0.987 | -0.664 | -0.857 | -0.957 | -0.256 | -0.28 | -0.611 | -0.427 | -0.11 | -0.47 | -1.44 (active) | -0.446
OTUB1 (UniProt Q96FW1) | -0.0296 | 0.137 | -0.0525 | -0.264 | -0.26 | 0.0388 | 0.388 | 0.123 | 0.281 | 0.165 | -0.174 | 0.116 | -0.247 | -0.422 | 0.252 | -0.0321 | -0.286 | 
USP5 (UniProt P45974) | 0.195 | 0.3 | -0.0515 | -0.178 | 0.00747 | 0.487 | -0.18 | -0.356 | 0.0301 | -0.648 | -0.209 | 0.18 | -0.00567 | -0.0477 | 0.0345 | 0.0924 | -0.784 | -0.319
USP8 (UniProt P40818) | 0.058 | -0.288 | -0.13 | -0.147 | -0.531 | -0.314 | -0.16 | -0.0703 | -0.125 | -0.197 | -0.245 | -0.233 | -0.572 | -0.442 | 0.167 | -0.538 | -0.963 | 
UniProt Q9UGI0 | 0.11 | -0.241 | -0.605 | -1.13 (active) | -0.702 | -0.423 | -0.555 | -0.519 | -0.47 | -0.661 | -0.315 | 0.214 | -0.804 | -0.704 | 0.145 | -0.705 | -1.16 (active) | 
VCPIP1 (UniProt Q96JH7) | -0.221 | -1.63 (active) | -0.946 | -0.492 | -0.305 | -0.056 | -1.46 (active) | -1.21 (active) | -0.628 | -0.412 | -1.34 (active) | -0.205 | -0.518 | -0.707 | -0.226 | -0.695 | -2.08 (active) | 
UCHL1 (UniProt P09936) | -1.13 (active) | -1.4 (active) | -1.18 (active) | -1.34 (active) | -1.75 (active) | -1.52 (active) | -1.21 (active) | -1.8 (active) | -1.21 (active) | -1.48 (active) | -0.693 | -1.43 (active) | -2.07 (active) | -1.66 (active) | -1.22 (active) | -1.39 (active) | -2.02 (active) | 
USP22 (UniProt Q9UPT9) | 0.0555 | 0.184 | -0.0563 | 0.000369 | 0.0274 | 0.0658 | -0.433 | -0.357 | -0.117 | 0.0632 | 0.00275 | -0.145 | 0.0376 | 0.219 | -0.0487 | 0.0686 | -0.655 | 
USP46 (UniProt P62068) | -0.0299 | -0.0303 | 0.206 | -0.116 | -0.0331 | -0.248 | -0.103 | -0.0865 | -0.0696 | -0.323 | 0.0828 | -0.198 | 0.0653 | 0.0564 | 0.118 | 0.0832 | -0.509 | 
ATXN3 (UniProt P54252) | -0.0377 | 0.0273 | -0.0841 | -0.487 | -0.327 | -0.303 | -0.0822 | -0.171 | -0.116 | -0.268 | -0.254 | -0.156 | -0.305 | -0.206 | -0.0451 | -0.0869 | -1.02 (active) | 
USP47 (UniProt Q96K76) | -0.233 | -0.0445 | 0.00775 | -0.363 | 0.145 | -0.299 | -0.276 | -0.708 | -0.108 | -0.366 | 0.0602 | -0.137 | 0.0163 | -0.243 | -0.458 | -0.679 | -0.241 | 
USP15 (UniProt Q9Y4E8) | -0.00677 | 0.017 | -0.0215 | -0.269 | -0.339 | -0.338 | -0.104 | -0.325 | -0.245 | -0.374 | -0.116 | -0.163 | -0.364 | -0.255 | 0.0921 | -0.327 | -0.77 | 
OTUD5 (UniProt Q96G74) | -0.09 | 0.0244 | -0.556 | -0.67 | -0.615 | -0.0917 | -0.331 | -0.13 | -0.315 | -0.685 | -0.104 | -0.27 | -0.519 | -0.238 | -0.0992 | -0.442 | -0.995 | 
PRPF8 (UniProt Q6P2Q9) | 0.0577 | -0.0808 | -0.0383 | -0.109 | -0.0419 | -0.249 | 0.147 | 0.15 | 0.137 | 0.0499 | -0.0129 | 0.139 | -0.152 | -0.103 | 0.164 | -0.228 | 0.0652 | 
UCHL3 (UniProt P15374) | 0.39 | 0.116 | 0.0229 | 0.0176 | 0.122 | -0.0569 | -0.129 | -0.345 | 0.56 | 0.214 | 0.504 | 0.341 | -0.0242 | 0.0333 | 0.275 | 0.103 | -0.827 | 
FAM105A (UniProt Q9NUU6) | 0.277 | 0.257 | 0.116 | 0.0605 | 0.177 | 0.232 | -0.696 | 0.176 | 0.144 | 0.133 | -0.00706 | -0.0484 | 0.105 | 0.185 | -0.0373 | 0.0935 | 0.0436 | 

Source: the supplement of paper PMC11732987, “Enantioselective OTUD7B fragment discovery through chemoproteomics screening and high-throughput optimisation” (Communications Chemistry, 2025)
